Source: paper PMC5540273 (PLoS ONE, 2017)

Assays:
Settings in all cases: concentration: 1 μM, replicates: in singlicate; n = 1
PIP5K1A = system: PIP5K1A
PIP5K1C = system: PIP5K1C
PIP5K2B = system: PIP5K2B
PIP5K2C = system: T1, PIP5K2C
T1 construct: gene PIP4K2C

PKAC-alpha = system: T2, PKAC-alpha
T2 construct: gene PRKACA

PKAC-beta = system: T3, PKAC-beta
T3 construct: gene PRKACB

PKMYT1 = system: PKMYT1
PKN1 = system: PKN1
PKN2 = system: PKN2
PLK1 = system: PLK1
PLK2 = system: PLK2
PLK3 = system: PLK3
PLK4 = system: PLK4
PRKCD = system: PRKCD
PRKCE = system: PRKCE
PRKCH = system: PRKCH
PRKCI = system: PRKCI
PRKCQ = system: PRKCQ
PRKD1 = system: PRKD1
PRKD2 = system: PRKD2
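Also: KINOMEscan kinase panel screen.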

SMILES	%Inh (PIP5K1A) [%]	%Inh (PIP5K1C) [%]	%Inh (PIP5K2B) [%]	%Inh (PIP5K2C) [%]	%Inh (PKAC-alpha) [%]	%Inh (PKAC-beta) [%]	%Inh (PKMYT1) [%]	%Inh (PKN1) [%]	%Inh (PKN2) [%]	%Inh (PLK1) [%]	%Inh (PLK2) [%]	%Inh (PLK3) [%]	%Inh (PLK4) [%]	%Inh (PRKCD) [%]	%Inh (PRKCE) [%]	%Inh (PRKCH) [%]	%Inh (PRKCI) [%]	%Inh (PRKCQ) [%]	%Inh (PRKD1) [%]	%Inh (PRKD2) [%]
CN(c1ccc(F)c(NC(=O)c2cccc(OC(C)(C)C#N)c2Cl)c1)c1ccc2nc(NC(=O)C3CC3)sc2n1	34	0	3	0	17	0	4	4	0	0	0	0	0	0	0	16	4	5	0	3
CCOc1nccc(-c2c(-c3ccc(F)cc3)ncn2C2CCNCC2)n1 [SB-249175]	0	14	0	21	11	25	23	6	18	9	24	23	26	20	5	100	5	10	38	35
CN(c1ccc2c(c1)nc(NCc1ccccc1)n2C)c1ccnc(Nc2ccc(CS(C)(=O)=O)cc2)n1.Cl [GW811603]	23	44	0	79	0	0	0	0	0	0	0	79	62	100	36	0	0	0	0	0
Cl.O=C(Nc1ccc(Oc2ccc3[nH]c(NC(=O)c4ccco4)nc3c2)cc1)Nc1cc(C(F)(F)F)ccc1F [GW683134]	0	10	0	0	0	8	0	7	0	0	0	0	0	4	0	0	0	9	0	0
COc1cccc(CC(=O)N2CCc3cc(-c4cn(C)c5ncnc(N)c45)ccc32)c1 [GSK2608899]	0	10	34	0	4	12	10	19	0	9	0	0	4	17	1	10	31	0	18	1
CC(C)NCC(Cc1ccccc1)NC(=O)c1cc(Br)c(-c2ccnc3[nH]ccc23)s1.Cl.Cl (centres unmarked) [GSK1383281]	14	49	17	37	99.4	99	0	40	57	0	13	38	90.1	84	89	82	19	50	75	71
CCNC(=O)/C=C/c1n[nH]c2cc(Sc3ccccc3C(=O)NC)ccc12	0	0	33	0	4	21	30	0	17	0	17	18	91.9	6	3	0	5	0	3	14
Cl.Cl.NCC(NC(=O)c1cc(-c2cccnc2)c(-c2ccnc3[nH]ccc23)s1)c1ccccc1 (centres unmarked) [GSK1323434]	29	80	10	65	95.7	91.2	10	0	0	2	35	0	0	95.4	82	88	47	75	1	12
Cc1ccc(O)cc1Nc1ccnc2ccc(C(C)(C)C)cc12 [GW856805]	0	0	0	0	43	0	14	0	14	63	29	15	27	17	31	3	39	0	0	13
CN(C)c1ncnc2nc[nH]c12 [SKF-31736]	0	0	0	10	0	0	4	0	1	12	20	30	1	0	3	0	0	0	0	0
